KDM4E inh = blocks human JMJD2E demethylase activity; 230,000 tested, 1.6% active; JMJD2E catalytic domain, FDH-coupled NADH fluorescence (FDH is formaldehyde dehydrogenase); Potency, µM (highest dose often 57.1 µM), for the others: top-dose activity change, negative = inhibition, usual class: inhibitors; B2RXH2; AID 2147; active means well fitted inhibition curve with a large enough effect, not every such curve was filed as active; inconclusive means small, poorly fitted or top-dose-only effect, or another doubt; inactive means no such curve, though single readings can be large or run the other way;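 further: potency means the concentration at half of the fitted maximal effect; 0% = wells with enzyme and -100% = buffer wells without enzyme; nearly all actives have a fitted effect of over 50% in size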
Target sequence (B2RXH2 1-337 limits assumed): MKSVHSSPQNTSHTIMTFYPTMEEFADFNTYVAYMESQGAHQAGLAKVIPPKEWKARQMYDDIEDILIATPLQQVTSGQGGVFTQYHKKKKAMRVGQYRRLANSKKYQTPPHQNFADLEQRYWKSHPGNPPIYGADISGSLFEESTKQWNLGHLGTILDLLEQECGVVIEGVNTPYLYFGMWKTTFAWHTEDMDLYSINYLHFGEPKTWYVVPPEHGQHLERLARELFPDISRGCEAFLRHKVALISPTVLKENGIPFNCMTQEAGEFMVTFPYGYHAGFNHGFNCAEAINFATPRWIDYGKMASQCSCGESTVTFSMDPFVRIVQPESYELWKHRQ
Lamin A splicing = changes lamin A minigene splicing in HeLa cells. HeLa LMNA splicing GFP/RFP minigene ratio, 48 h. Potency, µM (top dose mostly 46.1 µM), for inactives: at the top dose ratio change, negative = inhibition, usual class: inhibitors. 200,000 tested, 0.01% active. AID 1487; active means well fitted inhibition curve with a large enough effect in the signal ratio, with a control signal flat, not every such curve was filed as active; inconclusive means small, poorly fitted or top-dose-only effect, or effect the other way, or a change in a side signal; the % refers to the signal ratio; further: potency means the concentration at half of the fitted maximal effect; on the % scale 0 is the no-effect control and ±100 the full control effect
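S3 HeLa cells stably expressing lamin A-EGFP splicing minigene plus DsRed2, 600 cells/well, 48 h compound exposure at 37C. Laser-scanning cytometry; analysed as GFP (500-530 nm)/RFP (575-640 nm) total intensity ratio; 0.5% DMSO vehicle.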
Tau fibril FP = tau fibrillization inhibition (FP). P10636. K18 P301L tau heparin fibrillization, Alexa594 FP, 6 h. Potency, µM (highest dose often 57.7 µM), inactives show at the highest dose activity, negative = inhibition, actives largely listed as inhibitors. 280,000 tested, 0.39% active; further: potency means the concentration at half of the fitted maximal effect; on the % scale 0 is the no-effect control and ±100 the full control effect; nearly all actives have a fitted effect of over 55% in size
Target sequence (P10636 561-689 P618L limits assumed): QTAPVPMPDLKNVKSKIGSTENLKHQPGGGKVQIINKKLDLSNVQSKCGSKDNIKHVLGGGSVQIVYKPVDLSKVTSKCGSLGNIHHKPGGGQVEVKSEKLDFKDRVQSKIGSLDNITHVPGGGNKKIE
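FP of Alexa 594-tau after heparin (20 uM) induction. Substrate: human K18 P301L, 15 uM unlabeled, 0.24 uM labeled. Buffer 100 mM sodium acetate pH 7. 6 hr, 37 C.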
Tau fluor counter = counter-screen for tau fibril formation inhibitors; 280,000 tested, 0.93% active; Potency, µM (series often up to 57.7 µM), without a hit: at the highest dose activity change, negative = decrease; tau K18 P301L Alexa594 fluorescence, heparin fibrillization; further: potency means the concentration at half of the fitted maximal effect; on the % scale 0 is the no-effect control and ±100 the full control effect; nearly all actives have a fitted effect of over 55% in size
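Human K18 P301L tau (15 uM unlabeled plus 0.24 uM Alexa 594-labeled, final) in 100 mM sodium acetate pH 7 was mixed with compound and 20 uM heparin and incubated 6 hr at 37 C.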
CBFb RUNX1 block = blocks binding between human CBF-beta and RUNX1; AID 1477; 230,000 tested, under 10 active; AlphaScreen CBFb-His/RUNX1-biotin binding, biochemical; Potency, µM (titrated, usually from 59.8 µM), for inactives: at the highest dose activity, negative = inhibition, hits mostly inhibitors; Q01196+Q13951; further: % of control where 0% means no effect
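CBFb-His/RUNX1-biotin, 30 nM each, preincubated 20 min RT; compound 15 min RT; Ni + streptavidin beads 50 ng each, 90 min RT; AlphaScreen read.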
Tau fibril ThT = tau fibrillization inhibition (ThT binding); AID 1460; P10636; 270,000 tested, 2.1% active; recombinant tau K18 P301L (four-repeat tau fragment), heparin-induced fibrillization, ThT fluorescence; Potency, µM (doses to about 57.4 µM), for inactives: at the highest dose activity, negative = inhibition, usual class: inhibitors; further: potency means the concentration at half of the fitted maximal effect; on the % scale 0 is the no-effect control and ±100 the full control effect; nearly all actives have a fitted effect of over 55% in size
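Recombinant human tau K18 fragment […] carrying P301L, 15 uM unlabeled plus 0.24 uM Alexa 594-labeled, was fibrillized with 20 uM heparin in 100 mM sodium acetate pH 7 for 6 hr at 37 C; 30 uM ThT fluorescence read after 1 hr.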
* hit, by the source's call; ? = inconclusive; . = not tested or not shown; [ ] = dose if it differs, or a comment. Shown are actives, neighbours in structure and some others; about 3.2% of the full set was active somewhere. Unless noted, the call rests on the fitted dose curve; in most records, active means well fitted curve in the direction sought with a large enough effect; inconclusive means small, poorly fitted or top-dose-only effect, or another doubt; inactive means no such curve, though single readings can be large; an effect the other way counts as inactive or inconclusive.

SMILES	KDM4E inh	Lamin A splicing	Tau fibril FP	Tau fluor counter	CBFb RUNX1 block	Tau fibril ThT
CCOc1ccc(Nc2nc(C)c(NC(=O)c3cccc(OC)c3)c(Nc3ccc(OCC)cc3)n2)cc1	.	.	12%	11µM*[quencher]	.	?
N=C(N)N=Nc1c(O)[nH]c2ccc(Br)cc12	-22%	-11%[46 µM]	-2%	-9%	5%	?
COc1ccc(C(=O)N/N=C(\C)c2ccc3c(c2)C2C=CCC2C(c2ccccc2)N3)cc1 (stereo unspecified)	20µM*	-22%	-4%	?	-14%	13µM*
COC(=O)C1=CN(c2ccc(OC)cc2)C=C(C(=O)OC)C1c1ccc(C)c([N+](=O)[O-])c1	3%	?	-8%	-18%	-17%	0%
Nc1ccc2nc(-c3ccccn3)[nH]c2c1	?	?	-7%	?	.	25µM*
Cc1ccc(NC(=O)c2c(C)oc3ncnc(N4CCCCC4)c23)c(C)c1	.	3%[46 µM]	6%	0%	.	-1%
[O-]/C(=C(\C(=S)Nc1cccc2ccccc12)[n+]1cccc(CO)c1)c1ccc(Cl)s1	13µM*	.	?	?	-12%	14µM*
COc1cc(OC)c(C2CC(=O)N3CN(c4ccccc4)CSC3=C2C#N)cc1OC (stereo unspecified)	?	7%	35µM*	-25%	-9%	28µM*
COc1ccc2[nH]cc(/C=C/C(=O)c3ccccc3)c2c1	-15%	.	11%	8.9µM*[quencher]	11%	?
Cc1ccn2cc(CNC(=O)c3cccc(C(F)(F)F)c3)nc2c1	.	.	-8%	-9%	.	-3%
Cc1ccc2c(c1)S/C(=C/c1ccc[n+](C)c1)N2CCO	-16%	.	-6%	-5%	-1%	?
O=c1oc2c(-c3ccc([N+](=O)[O-])cc3)cc(O)cc2s1	-4%	.	1%	?	-5%	?
COc1cccc(C2C(C(=O)Nc3ccc(C)cc3C)=C(C)Nc3c(C(=O)Nc4cccc(C)c4)cnn32)c1OC (stereo unspecified)	.	?	-18%	-14%	.	-9%
CCOc1ccc(NC(=O)N(Cc2cn(CC)c3ccccc23)C2CCCCCC2)cc1	.	.	4%	-21%	.	?
O=C1c2ccccc2C2=Nc3ccccc3SC(c3ccc(Cl)cc3)C12 (stereo unspecified)	-9%	?	-17%	?	.	?
CC1CCN(c2nc(Cl)nc(Nc3ccc([N+](=O)[O-])cc3)n2)CC1	-3%	1%	?	8.9µM*[quencher]	12%	?
CC1=NN(c2ccccc2)C(=O)/C1=C\c1ccc(Oc2ccc([N+](=O)[O-])cc2[N+](=O)[O-])cc1	6.3µM*	?	?	14µM*[quencher]	?	14µM*
O=C1Nc2ccccc2C1Cc1ccc(Br)cc1 (stereo unspecified)	.	17%[46 µM]	4%	-14%	.	-2%
CCOC(=O)N1CCN(c2cc(C)c(C(C)=O)cc2F)CC1	-4%	3%	2%	3%	-3%	?
N[C@@H](CCCCNC(=O)CCCC[C@@H]1SC[C@H]2NC(=O)N[C@H]12)C(=O)O	.	.	.	.	0.4µM*	.
Cc1cccc(N2CCc3c2nc2ccc(Br)cc2c3N)c1	?	?	?	16µM*[quencher]	1%	28µM*
Cc1ccc(CNC(=O)NC2COc3ccccc3C2)cc1 (stereo unspecified)	.	5%[46 µM]	-4%	1%	.	-1%
COc1cccc(C(c2c(O)nc(SC)n(C)c2=O)c2c(O)nc(SC)n(C)c2=O)c1	4%	18%	?	-17%	5%	13µM*
Clc1ccc(C2NCCc3sccc32)cc1 (stereo unspecified)	3%	.	-11%	-6%	-4%	-8%
Cc1ccc2c(CC(=O)Nc3cccc(C(F)(F)F)c3)coc2c1	.	.	25µM*	?	.	1%
SMILES	KDM4E inh	Lamin A splicing	Tau fibril FP	Tau fluor counter	CBFb RUNX1 block	Tau fibril ThT
Cc1ccc(C(=O)O)cc1Nc1nc2ccccc2n2nnnc12	.	.	11%	?	.	?
COc1ccc(Cl)cc1NC(=O)c1cc(S(=O)(=O)N2CCc3ccccc32)cn1C	.	11%[46 µM]	4%	-10%	.	-12%
CCN(CC)c1ccc(-n2cc3c(=O)n(C)c(=O)n(C)c3c2)cc1	?	?	6%	?	?	5µM*
COc1ccc(OC)c2c(=S)c3ccccc3[nH]c12	?	.	7.9µM*	11µM*[quencher]	-18%[21.7 µM]	4µM*
COc1ccc(-c2csc(Nc3ccc(S(=O)(=O)Nc4cc(C)on4)cc3)n2)cc1C	?	.	13%	?	4%	13µM*
O=C(OC1Cc2c(O)cc(O)cc2OC1c1cc(O)c(O)c(O)c1-c1c(C2Oc3cc(O)cc(O)c3CC2O)cc(O)c(O)c1O)c1cc(O)c(O)c(O)c1 (stereo unspecified)	8.9µM*	?	?	13µM*[quencher]	.	18µM*
COC(=O)N/N=C/c1c[nH]c2ccccc12	8%	-1%	3%	1%	2%	-4%
O=S(=O)(c1ccc(Cl)cc1)N1CCN(Cc2ccc(O)c3ncccc23)CC1	25µM*	.	0%	-16%	4%	?
CC1=NN(c2ccccc2)C(=O)C1C=Nc1ccc(N(C)C)cc1 (stereo unspecified)	?	.	5%	?	-22%	7.9µM*
CC(/C=C1\SC(=S)N(CC(=O)O)C1=O)=C\c1ccccc1	-1%	?	-8%	-23%	-9%	7.9µM*
COC(=O)c1c(-c2ccc(C(C)(C)C)cc2)csc1NC(=O)C1C2CCC(O2)C1C(=O)O (stereo unspecified)	16µM*	-1%	-13%	-5%	7%	?
CCC(=O)N1c2ccccc2CC1C(=O)NCCN1CCN(c2cccc(C(F)(F)F)c2)CC1 (stereo unspecified)	.	-9%[46 µM]	10%	-9%	.	-4%
C/C(CC1CC(COCC(C)C)OC1=O)=N\Nc1nc(-c2ccccc2)cs1 (stereo unspecified)	4%	0%	-8%	?	-6%	18µM*
C=C(C)COc1ccc(-c2nc(N)ncc2Oc2ccccc2OC)c(O)c1	0%	?	?	?	-7%	2%
Cc1cc(C)nc(-n2nc(C)c3c2NC(=O)CC3c2cc(F)ccc2F)n1 (stereo unspecified)	.	-10%[46 µM]	6%	-1%	.	-2%
Nc1c2c(nc3ccc(Br)cc13)N(c1ccccc1)CC2	?	-14%	19%	14µM*[quencher]	-2%	?
COc1ccc(CNC(=O)c2ccc(NC(=O)N3CCCCc4ccccc43)cc2)c(OC)c1	.	-19%[46 µM]	1%	-2%	.	2%
O=C(N/N=C/C(Br)=C/c1ccccc1)C(O)c1ccccc1 (stereo unspecified)	-2%	.	-13%	?	1%	-12%
CC[C@H](C)[C@H](NC(=O)[C@H](CCC(=O)O)NC(=O)[C@@H](N)CO)C(=O)N[C@@H](CCC(N)=O)C(=O)N[C@@H](CC(C)C)C(=O)N[C@@H](CCSC)C(=O)N[C@@H](Cc1cnc[nH]1)C(=O)N[C@@H](CC(N)=O)C(=O)N[C@@H](CC(C)C)C(=O)NCC(=O)N[C@@H](CCCCN)C(=O)N[C@@H](Cc1cnc[nH]1)C(=O)N[C@@H](CC(C)C)C(=O)N[C@@H](CC(N)=O)C(=O)N[C@@H](CO)C(=O)N[C@@H](CCSC)C(=O)N[C@@H](CCC(=O)O)C(=O)N[C@@H](CCCNC(=N)N)C(=O)N[C@H](C(=O)N[C@@H](CCC(=O)O)C(=O)N[C@@H](Cc1c[nH]c2ccccc12)C(=O)N[C@@H](CC(C)C)C(=O)N[C@@H](CCCNC(=N)N)C(=O)N[C@@H](CCCCN)C(=O)N[C@@H](CCCCN)C(=O)N[C@@H](CC(C)C)C(=O)N[C@@H](CCC(N)=O)C(=O)N[C@@H](CC(=O)O)C(=O)N[C@H](C(=O)N[C@@H](Cc1cnc[nH]1)C(=O)N[C@@H](CC(N)=O)C(=O)N[C@@H](Cc1ccccc1)C(=O)O)C(C)C)C(C)C	.	.	.	.	15%	.
Cc1ccc(CN(Cc2cc3cc4c(cc3[nH]c2=O)OCCO4)Cc2nnnn2Cc2ccco2)cc1	?	19%	?	-29%	-4%	35µM*
COc1cc(C2Nc3ccc4ncccc4c3C3=C2C(=O)CC(C)(C)C3)cc(OC)c1O (stereo unspecified)	7.9µM*	-24%	0%	-21%	-10%	?

High-throughput results (PubChem)
